# PubChem BioAssay AID2320 (National Center for Advancing Translational Sciences (NCATS), 2010)
# Inconclusive results are not listed. A call without a number means that no potency is given here. Calls of active or inactive are those of the source. The call rests on the fitted dose curve.
# Test: A qHTS for Small Molecule Inhibitors of Shiga Toxin (Confirmatory); further: nearly all actives have a fitted effect of over 75% in size
# Potency means the concentration at half of the fitted maximal effect.
row,Structure (SMILES),Potency
1,N#Cc1cc2c(nc1SCC(=O)Nc1cc(Cl)ccc1Cl)C1CCN2CC1,12.6 µM (active)
2,COc1cc(/C=C2/C(=O)c3cccc([N+](=O)[O-])c3C2=O)c(Br)cc1O,22.5 µM (active)
3,CSCc1cc(N2CCOCC2)nc(SCc2ccc(Cl)cc2Cl)n1,inactive
4,CSc1nc(C)c2cc(C)oc2n1,inactive
5,CC(=O)c1ccccc1Oc1ncnc(N)c1[N+](=O)[O-],inactive
6,O=C(CCS(=O)(=O)c1cccs1)Nc1ccc(C(=O)NCc2cccs2)cc1,inactive
7,Cc1noc(/C=C/c2ccco2)c1S(=O)(=O)N1CCC(C(=O)N(C)Cc2ccccc2)CC1,22.5 µM (active)
8,C=C1C(O)C2OC3(CCC(/C=C/C(C)C4CC(C)=CC5(OC(CC(C)(O)C(=O)O)CCC5O)O4)O3)CCC2OC1C(O)CC(C)C1OC2(CCCCO2)CCC1C (stereo unspecified),20 µM (active)
9,CC(=O)c1cccc(NC(=O)c2ccc(NC(=O)CCS(=O)(=O)c3cccs3)cc2)c1,inactive
10,CC1CCC/C=C/C2CC(O)CC2C(O)/C=C/C(=O)O1 (stereo unspecified),0.565 µM (active)
11,CC(OC(=O)c1ccc2c(=O)n3c(nc2c1)CCC3)C(N)=O (stereo unspecified),inactive
12,O=C(NCC(=O)N1CCCC(C(F)(F)F)C1)c1ccc(Oc2ccccc2)cc1 (stereo unspecified),inactive
13,O=C(Nc1nnc(S(=O)(=O)N2CCOCC2)s1)c1cccc(Br)c1,20 µM (active)
14,O=C(COc1ncnc2ccccc12)NCCC1=CCCCC1,inactive
15,Cc1nc(SCC(=O)Nc2cc(C)on2)c2c3c(sc2n1)CCCC3,inactive
16,CCc1ccc(C(=O)c2oc3nc(C)cc(C)c3c2N)cc1,5.04 µM (active)
